{
  "source": "ChEMBL document CHEMBL5606460",
  "about": "“ASAP - DENV-2 NS2B-NS3 protease fluorescence single point” (2024)",
  "target": "Genome polyprotein (dengue virus type 2) (UniProt P29990)",
  "key": {"[1]": {"conditions": "Thailand/16681/1984, Concentration 25.0 uM, Number of replicates 1.0"}},
  "note": "Screen size: about 2,000 compounds; about 110 (5.5%) showed an effect of 50% or more. For the sample, strong results were picked, then their nearest neighbours and some compounds at random.",
  "data": [
    {"smiles": "CCc1nc(CNC(=O)[C@]2(c3ccc(F)cc3)CCCNC2)n[nH]1", "values": [
      {"measurement": "inhibition", "setting": "Thailand/16681/1984, Concentration 49.5 uM, Number of replicates 2.0, Standard deviation 0.49799700461423274 %", "result": -1.23, "unit": "%"},
      {"measurement": "inhibition", "setting": "Thailand/16681/1984, Concentration 99.01 uM, Number of replicates 2.0, Standard deviation 0.6482125452450617 %", "result": -1.25, "unit": "%"},
      {"measurement": "inhibition", "setting": "Thailand/16681/1984, Concentration 198.0 uM, Number of replicates 2.0, Standard deviation 1.0139545093997464 %", "result": -1.41, "unit": "%"}
    ]},
    {"smiles": "O=Cc1ccc(N2CCC(C(=O)NCc3ccccc3Br)CC2)cc1", "values": [
      {"measurement": "inhibition", "setting": "[1]", "result": 12.3, "unit": "%"}
    ]},
    {"smiles": "O=Cc1ccc(N2CCC(C(=O)NCc3ccc4ccccc4n3)CC2)cc1", "values": [
      {"measurement": "inhibition", "setting": "[1]", "result": 12.8, "unit": "%"}
    ]},
    {"smiles": "Cc1nc(C2CCN(Cc3c[nH]c4ccccc34)CC2)sc1C(=O)O", "values": [
      {"measurement": "inhibition", "setting": "Thailand/16681/1984, Concentration 49.5 uM, Number of replicates 2.0, Standard deviation 2.532196482700825 %", "result": -7.37, "unit": "%"},
      {"measurement": "inhibition", "setting": "Thailand/16681/1984, Concentration 99.01 uM, Number of replicates 2.0, Standard deviation 0.1962596660766768 %", "result": -5.26, "unit": "%"},
      {"measurement": "inhibition", "setting": "Thailand/16681/1984, Concentration 198.0 uM, Number of replicates 2.0, Standard deviation 1.7247831523377455 %", "result": -1.52, "unit": "%"}
    ]},
    {"smiles": "COC(=O)c1cncc(C(=O)Nc2ccncc2C)c1", "values": [
      {"measurement": "inhibition", "setting": "Thailand/16681/1984, Concentration 49.5 uM, Number of replicates 2.0, Standard deviation 6.3209660189886 %", "result": 2.4, "unit": "%"},
      {"measurement": "inhibition", "setting": "Thailand/16681/1984, Concentration 99.01 uM, Number of replicates 2.0, Standard deviation 0.9582277355643998 %", "result": -1.8, "unit": "%"},
      {"measurement": "inhibition", "setting": "Thailand/16681/1984, Concentration 198.0 uM, Number of replicates 2.0, Standard deviation 0.7051109593221626 %", "result": -2.38, "unit": "%"}
    ]},
    {"smiles": "Cc1cc(S(=O)(=O)NCCNC(=O)c2ccc(O)c(NC(=O)c3ccncc3F)c2C)c(C)s1", "values": [
      {"measurement": "inhibition", "setting": "Thailand/16681/1984, Concentration 49.5 uM, Number of replicates 2.0, Standard deviation 0.0696651159595359 %", "result": -1.95, "unit": "%"},
      {"measurement": "inhibition", "setting": "Thailand/16681/1984, Concentration 99.01 uM, Number of replicates 2.0, Standard deviation 0.12517951182523615 %", "result": -1.5, "unit": "%"},
      {"measurement": "inhibition", "setting": "Thailand/16681/1984, Concentration 198.0 uM, Number of replicates 2.0, Standard deviation 0.5034395957498385 %", "result": 0.045, "unit": "%"}
    ]},
    {"smiles": "COc1ccc(CN(C)C(=O)C2CCN(c3ccc(C=O)cc3)CC2)c(OC)c1", "values": [
      {"measurement": "inhibition", "setting": "[1]", "result": 14, "unit": "%"}
    ]},
    {"smiles": "NC(=O)c1c(NC(=O)C2CCN(c3ccc(C=O)cc3)CC2)sc2c1CCCC2", "values": [
      {"measurement": "inhibition", "setting": "[1]", "result": 38.6, "unit": "%"}
    ]},
    {"smiles": "CCn1cc(S(=O)(=O)Nc2ccc(Cl)cc2C(=O)NC)cn1", "values": [
      {"measurement": "inhibition", "setting": "Thailand/16681/1984, Concentration 49.5 uM, Number of replicates 2.0, Standard deviation 0.5029835247021022 %", "result": -6.21, "unit": "%"}
    ]},
    {"smiles": "C[C@@H](c1ccccc1)N(C(=O)C1CCN(c2ccc(C=O)cc2)CC1)[C@@H](C)c1ccccc1", "values": [
      {"measurement": "inhibition", "setting": "[1]", "result": 15.2, "unit": "%"}
    ]},
    {"smiles": "CC1(C)Cc2sc(NC(=O)Cc3ccc(S(N)(=O)=O)cc3)c(C#N)c2CN1CC1CCCCC1", "values": [
      {"measurement": "inhibition", "setting": "Thailand/16681/1984, Concentration 49.5 uM, Number of replicates 2.0, Standard deviation 0.009484052439315419 %", "result": 8.25, "unit": "%"},
      {"measurement": "inhibition", "setting": "Thailand/16681/1984, Concentration 99.01 uM, Number of replicates 2.0, Standard deviation 0.7150155530159198 %", "result": 14.5, "unit": "%"},
      {"measurement": "inhibition", "setting": "Thailand/16681/1984, Concentration 198.0 uM, Number of replicates 2.0, Standard deviation 0.2762742778628508 %", "result": 23.9, "unit": "%"}
    ]},
    {"smiles": "Cc1cc(CO)c2cccc(Cc3ccccc3C(=O)NCc3sccc3C)c2n1", "values": [
      {"measurement": "inhibition", "setting": "Thailand/16681/1984, Concentration 49.95 uM, Number of replicates 2.0, Standard deviation 0.661878407993628 %", "result": 1.17, "unit": "%"},
      {"measurement": "inhibition", "setting": "Thailand/16681/1984, Concentration 99.9 uM, Number of replicates 2.0, Standard deviation 2.367239112425795 %", "result": 7.83, "unit": "%"}
    ]},
    {"smiles": "Cc1cc(CO)c2cccc(Cc3ccccc3C(=O)NCc3ccc(S(N)(=O)=O)cc3)c2n1", "values": [
      {"measurement": "inhibition", "setting": "Thailand/16681/1984, Concentration 49.95 uM, Number of replicates 2.0, Standard deviation 1.5695359944911405 %", "result": 4.94, "unit": "%"},
      {"measurement": "inhibition", "setting": "Thailand/16681/1984, Concentration 99.9 uM, Number of replicates 2.0, Standard deviation 2.135114838489864 %", "result": 9.8, "unit": "%"}
    ]},
    {"smiles": "Cc1cc(CO)c2cccc(Cc3cccc(C(=O)NCc4sccc4C)c3)c2n1", "values": [
      {"measurement": "inhibition", "setting": "Thailand/16681/1984, Concentration 49.95 uM, Number of replicates 2.0, Standard deviation 0.7466793423372446 %", "result": 1.25, "unit": "%"},
      {"measurement": "inhibition", "setting": "Thailand/16681/1984, Concentration 99.9 uM, Number of replicates 2.0, Standard deviation 0.16169689007422708 %", "result": 23.8, "unit": "%"}
    ]},
    {"smiles": "Cc1cc(CO)c2cccc(Cc3ccccc3C(=O)NCc3ccc(C(N)=O)cc3)c2n1", "values": [
      {"measurement": "inhibition", "setting": "Thailand/16681/1984, Concentration 49.95 uM, Number of replicates 2.0, Standard deviation 0.2888981019288338 %", "result": 2.07, "unit": "%"},
      {"measurement": "inhibition", "setting": "Thailand/16681/1984, Concentration 99.9 uM, Number of replicates 2.0, Standard deviation 0.18972386998439544 %", "result": 5.84, "unit": "%"}
    ]},
    {"smiles": "Cc1cc(CO)c2cccc(CC(=O)NCc3sccc3C)c2n1", "values": [
      {"measurement": "inhibition", "setting": "Thailand/16681/1984, Concentration 49.95 uM, Number of replicates 2.0, Standard deviation 0.3413314788746907 %", "result": 44, "unit": "%"},
      {"measurement": "inhibition", "setting": "Thailand/16681/1984, Concentration 99.9 uM, Number of replicates 2.0, Standard deviation 0.321257440691134 %", "result": 63.7, "unit": "%"}
    ]},
    {"smiles": "Cc1cc(N)cc(CNC(=O)c2ccccc2Cc2cccc3c(CO)cc(C)nc23)c1", "values": [
      {"measurement": "inhibition", "setting": "Thailand/16681/1984, Concentration 49.95 uM, Number of replicates 2.0, Standard deviation 1.0161746789387547 %", "result": 47.1, "unit": "%"},
      {"measurement": "inhibition", "setting": "Thailand/16681/1984, Concentration 99.9 uM, Number of replicates 2.0, Standard deviation 1.7549489162224476 %", "result": 74.7, "unit": "%"}
    ]},
    {"smiles": "CC(C)NC(=O)CN1CCN(C(=O)C2CCN(c3ccc(C=O)cc3)CC2)CC1", "values": [
      {"measurement": "inhibition", "setting": "[1]", "result": 11.2, "unit": "%"}
    ]},
    {"smiles": "Cc1cn2nnc(C(=O)N3CCC[C@H](c4nc(=O)[nH][nH]4)C3)c2c(=O)[nH]1", "values": [
      {"measurement": "inhibition", "setting": "Thailand/16681/1984, Concentration 49.5 uM, Number of replicates 2.0, Standard deviation 1.1306810071407891 %", "result": -1.83, "unit": "%"},
      {"measurement": "inhibition", "setting": "Thailand/16681/1984, Concentration 99.01 uM, Number of replicates 2.0, Standard deviation 1.1436614778388714 %", "result": -1.38, "unit": "%"},
      {"measurement": "inhibition", "setting": "Thailand/16681/1984, Concentration 198.0 uM, Number of replicates 2.0, Standard deviation 0.31245549284811885 %", "result": -1.83, "unit": "%"}
    ]},
    {"smiles": "Cc1cc(CO)c2cccc(Cc3cccc(C(=O)N[C@H]4C[C@@H](O)C4)c3)c2n1", "values": [
      {"measurement": "inhibition", "setting": "Thailand/16681/1984, Concentration 49.95 uM, Number of replicates 2.0, Standard deviation 0.3715430142368757 %", "result": 6.97, "unit": "%"},
      {"measurement": "inhibition", "setting": "Thailand/16681/1984, Concentration 99.9 uM, Number of replicates 2.0, Standard deviation 0.8666943057865014 %", "result": 29.2, "unit": "%"}
    ]},
    {"smiles": "Cc1cc(CO)c2cccc(C[C@H](NC(=O)c3cc(C(F)F)nn3C)C(=O)O)c2n1", "values": [
      {"measurement": "inhibition", "setting": "Thailand/16681/1984, Concentration 49.95 uM, Number of replicates 2.0, Standard deviation 1.4383595761786832 %", "result": 1.98, "unit": "%"},
      {"measurement": "inhibition", "setting": "Thailand/16681/1984, Concentration 99.9 uM, Number of replicates 2.0, Standard deviation 0.48778570830386186 %", "result": 5.89, "unit": "%"}
    ]},
    {"smiles": "Cc1nc(N)c2cccc(Cl)c2n1", "values": [
      {"measurement": "inhibition", "setting": "Thailand/16681/1984, Concentration 49.95 uM, Number of replicates 2.0, Standard deviation 5.075529174302592 %", "result": -8.29, "unit": "%"},
      {"measurement": "inhibition", "setting": "Thailand/16681/1984, Concentration 99.9 uM, Number of replicates 2.0, Standard deviation 2.1313934403537464 %", "result": -8.87, "unit": "%"}
    ]},
    {"smiles": "COc1ccccc1N1CCN(C(=O)C2CCN(c3ccc(C=O)cc3)CC2)CC1", "values": [
      {"measurement": "inhibition", "setting": "[1]", "result": 12.1, "unit": "%"}
    ]},
    {"smiles": "NCCC(=O)Nc1cccc2cccnc12", "values": [
      {"measurement": "inhibition", "setting": "Thailand/16681/1984, Concentration 49.95 uM, Number of replicates 2.0, Standard deviation 1.674842930068702 %", "result": -9.45, "unit": "%"},
      {"measurement": "inhibition", "setting": "Thailand/16681/1984, Concentration 99.9 uM, Number of replicates 2.0, Standard deviation 2.956474982493684 %", "result": -7.49, "unit": "%"}
    ]}
  ]
}
